# Laboratory results: PubChem BioAssay
# Several values for one entry are separate records, joined by “and”; a condition that tells them apart may be missing. Identical values can stand only once. Activity calls are given as the source filed them. Unless noted, how the calls were made is not given here. Where a SMILES comes first, the peptide text is derived from it. The star is where a group is joined. Cbz = O=C(OCc1ccccc1)*
# Assays:
# [1] = compounds altering viability of human ES cells (AID 493140); details: human embryonic stem cell survival screen; stronger effect = higher value;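 further: cells exposed to compounds for four days before counting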
# [2] = P. berghei load reduction in hepatocytes – cell-based, HepG2, luciferase luminescence, HepG2 viability, primary screen (AID 624349; in the data active means parasite load remaining mostly below about 12%, no sharp cut-off; inactive means mostly above about 10%;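 further: 100% = mean of DMSO negative control wells on the same plate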); details: P. berghei liver stage in HepG2, luciferase luminescence, concentration not given here; parasite load remaining: stronger effect = lower value; viability: measured here: HepG2 viability without parasites
# [3] = viability loss with induced miR-34 in A549 – imaging, A549 dox-inducible miR-34, nuclei and caspase counts, primary screen (AID 1347080;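 active means compounds whose cell count with miR-34 switched on is under 0.7 times the count with it off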); details: A549 miR-34 inducible, Hoechst nuclei count, 48 h
# [4] = chitosan synthesis blockers in C. neoformans – flow cytometry, Cibacron Brilliant Red staining (AID 1347148); details: Cryptococcus neoformans chitosan, stronger effect = lower value; at 10 µM unless noted;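 further: compound exposure lasted three days at 37 degrees C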
# [5] = MELAS cybrid and Rieske KO viability enhancers – cell-based, MELAS cybrids, Rieske KO mouse fibroblasts, CellTiter-Glo, primary screen (AID 1508586;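 active means mean z-score across replicates of 1.96 or higher in either the MELAS or the Rieske mutant cell line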;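 further: z relative to plate mean and SD of compound and empty wells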); details: low glucose
# [6] = compounds altering circadian rhythm period length – cell-based, LOPAC library, luminescence reporter (AID 2774); details: circadian reporter cells, at 7 µM, actives lie on both sides;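 further: values are relative to mean of DMSO wells on each plate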
# [7] = tested on: Hepatitis C virus NS3 helicase; assay: blockers of NS3h binding to ssDNA – biochemical, fluorescence polarization, LOPAC1280 library, primary screen (AID 687035; in the data active means inhibition above about 37%); details: Purified HCV NS3 helicase, Cy5-dT15 ssDNA binding fluorescence polarization; stronger effect = higher value; concentration not given here
# [8] = compounds altering Cy5-DNA-NS3h complex signal – biochemical, LOPAC1280, artefact control for HCV NS3 helicase inhibitor project (AID 687037); details: Cy5-DNA-NS3h complex fluorescence interference counterscreen
# [9] = blockers of cellular phospholipid synthesis – cell-based, LOPAC library, screen 4, primary screen (AID 1347384); details: animal cells, phospholipid biosynthesis inhibition screen; at 10 µM
# [10] = galactose survival enhancers in mitochondrial complex I cybrids – cell-based, galactose medium, ATP luminescence, primary screen (AID 1645843;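 active means z-score of at least 1.8 in each of two replicates, scored against plate mean and spread of sample wells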;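 further: positive z means more ATP and so rescue of galactose-driven cybrid death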); details: complex I mutant cybrid cells, 72 h, stronger effect = higher value
# [11] = stronger effect = lower value, cell number ratio, induced over uninduced
# [12] = measured here: relative caspase fold change +Dox/-Dox
# [13] = measured here: total cells with miR-34 induction, stronger effect = lower value
# [14] = measured here: total cells without miR-34 induction
# [15] = MELAS cybrid survival, CellTiter-Glo 48 h, stronger effect = higher value
# [16] = Rieske KO mouse fibroblast survival, CellTiter-Glo 72 h
smiles,measurement,setting,value
COc1cc2ncc(-c3ccccc3)nc2cc1OC,survival,[1],66.2 (inactive)
same,parasite load remaining,[2],37% (inactive)
same,viability,[2],96.9%
same,fold change,[3]; [11],0.803 (inactive) and 0.84 (inactive)
same,fold change,[3]; [12],1.43 and 0.498
same,cell count,[3]; [13],3060 and 6730
same,cell count,[3]; [14],3820 and 8010
same,fold fluorescence,[4],6 [at 187.8 µM] (inactive)
same,z-score,[5]; [15],0.0666 (inactive)
same,z-score,[5]; [16],1.44
O=c1[nH]c2cc(C(F)(F)F)ccc2n1-c1cc(C(F)(F)F)ccc1O,period change,[6],-0.3 h (inactive)
same,inhibition,[7],-6% (inactive)
same,fluorescence ratio (interference),[8],0.9 (inactive)
same,fold change,[3]; [11],0.996 (inactive) and 0.985 (inactive)
same,fold change,[3]; [12],0.925 and 0.952
same,cell count,[3]; [13],9130 and 5130
same,cell count,[3]; [14],9180 and 5210
same,fold fluorescence,[4],3.32 [at 138 µM] (inactive)
same,outcome,[9],inactive
same,z-score,[10],0.585 (inactive)
C[C@@H]1CC[C@H]2[C@@H](C)C(O)O[C@@H]3OC4(C)CC[C@@H]1[C@]32OO4 (some centres not stated),fold change,[3]; [11],0.843 (inactive)
same,fold change,[3]; [12],0.767
same,cell count,[3]; [13],3740
same,cell count,[3]; [14],4440
CC(C)[C@H](NC(=O)OCc1ccccc1)C(=O)N[C@H](C=O)Cc1ccccc1 (Cbz-Val-Phe-aldehyde),period change,[6],-0.095 h (inactive)
same,inhibition,[7],1% (inactive)
same,fluorescence ratio (interference),[8],1.1 (inactive)
same,fold change,[3]; [11],1.08 (inactive) and 0.959 (inactive)
same,fold change,[3]; [12],1.1 and 1.17
same,cell count,[3]; [13],9200 and 4810
same,cell count,[3]; [14],8520 and 5010
same,fold fluorescence,[4],5.31 [at 130.7 µM] (inactive)
same,outcome,[9],inactive
same,z-score,[10],0.52 (inactive)
CCCCCCCCCCCCC/C=C/[C@@H](O)[C@@H](N)CO,survival,[1],98.4 (inactive) and 83.2 (inactive)
same,fold change,[3]; [11],0.985 (inactive) and 0.945 (inactive)
same,fold change,[3]; [12],1.13 and 1.49
same,cell count,[3]; [13],6200 and 6060
same,cell count,[3]; [14],6290 and 6410
same,fold fluorescence,[4],8.01 (inactive)
CCCCC/C=C\C/C=C\C/C=C\C/C=C\CCCC(=O)OCc1ccsc1,fold change,[3]; [11],0.989 (inactive)
same,fold change,[3]; [12],1.02
same,cell count,[3]; [13],6270
same,cell count,[3]; [14],6340
CC(C)OC(=O)CCC/C=C\C[C@@H]1[C@@H](/C=C/C(=O)COc2cccc(C(F)(F)F)c2)[C@H](O)C[C@@H]1O,fold change,[3]; [11],0.979 (inactive)
same,fold change,[3]; [12],1.05
same,cell count,[3]; [13],6150
same,cell count,[3]; [14],6280
NC(=S)NCCC[C@H](N)C(=O)O,fold change,[3]; [11],0.92 (inactive) and 1.03 (inactive)
same,fold change,[3]; [12],1.34 and 0.799
same,cell count,[3]; [13],5590 and 6220
same,cell count,[3]; [14],6080 and 6060
same,fold fluorescence,[4],2.92 [at 261.4 µM] (inactive)
COc1c(O)c2c(=O)cc(OC)c3c4c(OC)cc(=O)c5c(O)c(OC)c(C[C@@H](C)OC(=O)c6ccccc6)c(c(c1C[C@@H](C)OC(=O)Oc1ccc(O)cc1)c23)c54,fold change,[3]; [11],0.961 (inactive)
same,fold change,[3]; [12],0.723
same,cell count,[3]; [13],2210
same,cell count,[3]; [14],2300
CCCCC/C=C\C/C=C\C/C=C\CCCCCCC(=O)O,survival,[1],92.4 (inactive)
same,fold change,[3]; [11],1.02 (inactive) and 1.05 (inactive)
same,fold change,[3]; [12],1.28 and 1.4
same,cell count,[3]; [13],5830 and 6270
same,cell count,[3]; [14],5710 and 6000
same,fold fluorescence,[4],4.94 (inactive)
CCN(CC)CCCCCCCCOC(=O)c1cc(OC)c(OC)c(OC)c1,period change,[6],-0.085 h (inactive)
same,inhibition,[7],-4% (inactive)
same,fluorescence ratio (interference),[8],0.9 (inactive)
same,fold change,[3]; [11],1.02 (inactive) and 0.949 (inactive)
same,fold change,[3]; [12],0.695 and 1.09
same,cell count,[3]; [13],8240 and 4880
same,cell count,[3]; [14],8090 and 5140
same,fold fluorescence,[4],8.07 [at 126.4 µM] (inactive)
same,outcome,[9],inactive
same,z-score,[10],-0.285 (inactive)
O=C1NC(O)=NC1(c1ccccc1)c1ccccc1,period change,[6],-0.095 h (inactive)
same,inhibition,[7],-2% (inactive)
same,fluorescence ratio (interference),[8],1.1 (inactive)
same,fold change,[3]; [11],0.966 (inactive) and 0.93 (inactive)
same,fold change,[3]; [12],1.46 and 0.866
same,cell count,[3]; [13],9800 and 7860
same,cell count,[3]; [14],10100 and 8450
same,fold fluorescence,[4],4.71 [at 198.2 µM] (inactive)
same,z-score,[5]; [15],-0.314 (inactive)
same,z-score,[5]; [16],-0.0769
same,z-score,[10],0.26 (inactive)
C#CCCCCCCCCCCCCCCCC(=O)O,survival,[1],96.8 (inactive)
same,fold change,[3]; [11],0.987 (inactive) and 1.06 (inactive)
same,fold change,[3]; [12],1.49 and 0.91
same,cell count,[3]; [13],5840 and 5920
same,cell count,[3]; [14],5920 and 5580
same,fold fluorescence,[4],5.76 (inactive)
CCCCC[C@H](O)/C=C/[C@@H]1[C@@H](CCCCCCCO)[C@@H](O)C[C@H]1O,fold change,[3]; [11],0.922 (inactive)
same,fold change,[3]; [12],1.15
same,cell count,[3]; [13],5540
same,cell count,[3]; [14],6010
C=C1C(=O)O[C@H](CCCCCCCC)[C@H]1C(=O)O,fold change,[3]; [11],1.04 (inactive)
same,fold change,[3]; [12],0.706
same,cell count,[3]; [13],6150
same,cell count,[3]; [14],5890
NC(=Nc1ccccc1)NC(=O)c1nc(Cl)c(N)nc1N,period change,[6],-0.435 h (inactive)
same,parasite load remaining,[2],58.8% (inactive)
same,viability,[2],98%
same,inhibition,[7],-2% (inactive)
same,fluorescence ratio (interference),[8],1 (inactive)
same,fold change,[3]; [11],1.04 (inactive) and 0.937 (inactive) and 0.841 (inactive)
same,fold change,[3]; [12],1.01 and 1.25 and 1.03
same,cell count,[3]; [13],5840 and 3000 and 8780
same,cell count,[3]; [14],5620 and 3200 and 10400
same,fold fluorescence,[4],5.89 [at 163.5 µM] (inactive)
same,outcome,[9],inactive
same,z-score,[5]; [15],1.28 (inactive)
same,z-score,[5]; [16],0.859
same,z-score,[10],-0.925 (inactive) and 0.595 (inactive)
C1CCC(NC(=NC2C3CC4CC(C3)CC2C4)N2CCOCC2)CC1 (configuration not stated),fold change,[3]; [11],1.04 (inactive)
same,fold change,[3]; [12],1.05
same,cell count,[3]; [13],5720
same,cell count,[3]; [14],5520
CCCCC[C@H](O)/C=C/[C@H]1C=CC(=O)[C@@H]1C/C=C\CCCC(=O)O,survival,[1],122 (inactive)
same,fold change,[3]; [11],0.976 (inactive) and 0.946 (inactive)
same,fold change,[3]; [12],1.27 and 1.82
same,cell count,[3]; [13],5740 and 5500
same,cell count,[3]; [14],5880 and 5820
same,fold fluorescence,[4],4.51 (inactive)
